High-throughput results (PubChem BioAssay)
Only some compounds are listed: those with a hit (about 2.9% of all), similar ones and a draw of the others.
KLK7 zymogen act: proKLK7 zymogen activators, primary screen, biochemical, fluorescence intensity; Kallikrein-7 (Homo sapiens), P49862; purified proKLK7, EDANS-DABCYL substrate fluorescence; 100% is mature enzyme control, 0% vehicle; activation, % at 7 µM; actives 0.9% (n = 370,000); AID 652039, 2013;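 active = activation above the mean of all tested compounds plus 3 SD, computed per campaign excluding outliers beyond control limits, cut at about 13% in these data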
GAA850 FXN act: FXN promoter activators, primary screen, cell-based, luciferase luminescence, HEK293 lucGAA850. HEK293 lucGAA850 FXN promoter luciferase reporter, 24 h; percent of 10 µM SAHA response. activation, % at 6 µM. actives 0.56% (n = 360,000). AID 540364, 2011;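 active = activation above the average of all compounds screened plus 3 SD, cutoff fixed separately per campaign, cut at about 7.5% in these data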
SMARCA2 activ: SMARCA2 (BRM) function activators, primary screen, cell-based, luminescence, high throughput; AID 652017, 2013; activation, % at 9.1 µM; MG213 cells, MMTV-luciferase reporter, dexamethasone, overnight; actives 1% (n = 370,000); in the data active = activation above about 7.8%
FAS-TE inh: FAS thioesterase domain inhibitors, primary screen, biochemical, fluorescence intensity, uHTS; AID 602261, 2012; recombinant FAS-TE, OMFH fluorogenic substrate, fluorescence endpoint; Fatty acid synthase (Homo sapiens), P49327; actives 0.67% (n = 360,000); inhibition, % at 15 µM;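 active = compounds whose normalised, plate-corrected inhibition of enzyme fluorescence in the single-dose primary screen is 50% or more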
Target sequence (P49327 whole entry, looked up, the tested form may be a part): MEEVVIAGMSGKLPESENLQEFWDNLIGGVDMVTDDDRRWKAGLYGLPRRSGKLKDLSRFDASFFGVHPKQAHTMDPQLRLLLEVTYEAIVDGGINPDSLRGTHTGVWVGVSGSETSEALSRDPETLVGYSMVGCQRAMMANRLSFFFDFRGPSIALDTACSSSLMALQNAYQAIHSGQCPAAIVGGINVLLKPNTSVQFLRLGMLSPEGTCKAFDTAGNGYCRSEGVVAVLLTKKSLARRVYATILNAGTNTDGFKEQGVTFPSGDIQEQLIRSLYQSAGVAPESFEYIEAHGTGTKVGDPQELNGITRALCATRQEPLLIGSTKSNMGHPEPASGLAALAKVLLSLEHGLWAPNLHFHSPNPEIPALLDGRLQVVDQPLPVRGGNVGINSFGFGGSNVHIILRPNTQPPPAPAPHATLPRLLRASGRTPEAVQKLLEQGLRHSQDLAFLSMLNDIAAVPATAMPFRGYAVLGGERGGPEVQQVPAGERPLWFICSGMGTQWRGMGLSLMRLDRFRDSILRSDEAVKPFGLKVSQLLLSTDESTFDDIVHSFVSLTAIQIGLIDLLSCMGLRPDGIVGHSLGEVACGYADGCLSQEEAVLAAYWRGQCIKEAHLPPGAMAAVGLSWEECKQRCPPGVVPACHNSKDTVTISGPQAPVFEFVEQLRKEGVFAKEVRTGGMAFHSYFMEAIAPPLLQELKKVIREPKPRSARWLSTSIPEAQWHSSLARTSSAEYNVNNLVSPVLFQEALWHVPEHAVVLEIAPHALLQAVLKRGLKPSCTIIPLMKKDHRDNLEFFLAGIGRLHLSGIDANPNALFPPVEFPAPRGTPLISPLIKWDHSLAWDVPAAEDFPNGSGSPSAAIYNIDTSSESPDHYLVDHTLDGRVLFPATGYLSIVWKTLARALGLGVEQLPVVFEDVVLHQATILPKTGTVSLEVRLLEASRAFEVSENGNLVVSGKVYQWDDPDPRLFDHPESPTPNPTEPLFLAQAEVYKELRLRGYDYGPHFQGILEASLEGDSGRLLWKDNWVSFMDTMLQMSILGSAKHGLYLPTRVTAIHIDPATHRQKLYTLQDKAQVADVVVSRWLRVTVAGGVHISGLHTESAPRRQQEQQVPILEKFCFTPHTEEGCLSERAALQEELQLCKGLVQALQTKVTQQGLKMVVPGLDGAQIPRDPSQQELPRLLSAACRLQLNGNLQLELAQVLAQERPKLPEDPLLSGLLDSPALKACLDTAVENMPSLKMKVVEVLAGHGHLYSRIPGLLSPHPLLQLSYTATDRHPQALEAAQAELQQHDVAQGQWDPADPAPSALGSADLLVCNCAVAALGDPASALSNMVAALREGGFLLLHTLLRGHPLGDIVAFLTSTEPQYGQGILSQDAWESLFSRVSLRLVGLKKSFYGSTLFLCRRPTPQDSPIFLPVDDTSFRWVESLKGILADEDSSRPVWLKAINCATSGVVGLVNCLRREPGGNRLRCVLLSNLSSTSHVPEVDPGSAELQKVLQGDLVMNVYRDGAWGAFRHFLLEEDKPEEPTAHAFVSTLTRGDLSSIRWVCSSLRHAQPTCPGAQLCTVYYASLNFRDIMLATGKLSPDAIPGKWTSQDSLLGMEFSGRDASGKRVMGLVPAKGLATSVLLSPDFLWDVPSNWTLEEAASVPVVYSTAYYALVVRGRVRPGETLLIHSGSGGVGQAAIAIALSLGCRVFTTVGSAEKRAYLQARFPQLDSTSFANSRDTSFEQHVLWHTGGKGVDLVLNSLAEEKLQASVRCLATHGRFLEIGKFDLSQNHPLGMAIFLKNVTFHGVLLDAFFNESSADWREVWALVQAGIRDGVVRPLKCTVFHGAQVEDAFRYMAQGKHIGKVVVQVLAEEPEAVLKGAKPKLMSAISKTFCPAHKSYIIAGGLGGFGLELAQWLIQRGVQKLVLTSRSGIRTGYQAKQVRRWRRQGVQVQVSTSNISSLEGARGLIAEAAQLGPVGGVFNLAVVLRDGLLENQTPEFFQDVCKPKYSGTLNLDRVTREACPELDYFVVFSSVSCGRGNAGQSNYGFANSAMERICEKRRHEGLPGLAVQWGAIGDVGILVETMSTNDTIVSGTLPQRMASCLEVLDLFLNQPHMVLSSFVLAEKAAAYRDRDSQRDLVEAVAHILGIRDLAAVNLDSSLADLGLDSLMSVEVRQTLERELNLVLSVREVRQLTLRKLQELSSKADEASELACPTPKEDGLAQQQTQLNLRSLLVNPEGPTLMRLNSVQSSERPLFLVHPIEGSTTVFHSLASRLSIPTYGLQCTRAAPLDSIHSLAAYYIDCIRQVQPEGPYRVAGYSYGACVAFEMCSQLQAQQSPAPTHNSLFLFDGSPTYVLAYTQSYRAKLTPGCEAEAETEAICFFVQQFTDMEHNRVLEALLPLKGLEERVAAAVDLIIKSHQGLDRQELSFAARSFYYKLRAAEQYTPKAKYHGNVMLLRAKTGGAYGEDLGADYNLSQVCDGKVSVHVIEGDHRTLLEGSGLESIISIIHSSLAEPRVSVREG
KLK7 act conf: proKLK7 zymogen activators, confirmation, biochemical, fluorescence intensity, triplicate; shares compounds with KLK7 zymogen act; purified proKLK7, EDANS-DABCYL substrate fluorescence; scaled: vehicle 0, mature enzyme 100; activation, % at 7 µM; actives 68% (n = 3,200);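 active = activation, as change over the incubation, above the mean of all tested compounds plus 3 SD, cut at about 13% in these data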
EDANS-DABCYL int: EDANS-DABCYL substrate optical interference, artefact control for kallikrein-7 zymogen activator project, biochemical, fluorescence intensity, high throughput; shares compounds with KLK7 zymogen act; no enzyme, 4 h; solvent 0%, active enzyme control 100%; activation, % at 7 µM; actives 80% (n = 3,200); AID 686952, 2013;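 active = activation above the all-compound mean plus 3 SD, ignoring values outside control-based bounds, cut at about 4.8% in these data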;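 note: value is the 4 h activation minus the activation read at time zero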
EDANS interf: EDANS fluorescence interference in dose response, no enzyme | EDANS-DABCYL peptide fluorescence interference | actives 20% (n = 250) | EC50, µM | shares compounds with KLK7 zymogen act;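 active = compounds that raise the fluorescence signal in this interference counterscreen, with EC50 at or below 10 µM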;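 note: intact quenched peptide substrate alone read at 355 nm excitation and 520 nm emission; signal is fluorescence gain from T0 to T4 after four hours at room temperature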
Hits are given with their value; . = inactive; / = no result given.

SMILES	KLK7 zymogen act	GAA850 FXN act	SMARCA2 activ	FAS-TE inh	KLK7 act conf	EDANS-DABCYL int	others
CS(=O)(=O)N1CCN(C(=O)c2cc(-c3cccs3)nc3ccccc23)CC1	12.7	.	.	.	16.0	23.1
COCCCNC(=O)c1c(N)n(-c2cccc(S(N)(=O)=O)c2)c2nc3ccccc3nc12	19.7	.	.	.	.	.
N#Cc1ccc2c(c1)nnn2-c1ccccc1	.	.	.	.	/	/
Nc1nn2cc(-c3ccccc3)nc2c2ccccc12	66	.	.	.	55	53
CC(=O)Nc1ccc(-c2cc(C(=O)O)c3ccc(C)cc3n2)cc1	17.1	.	.	.	17.3	27.5
CC(C)(C)OC(=O)NCCCC[C@H](NC(=O)c1nc[nH]c1C(=O)N[C@@H](CCCCNC(=O)OC(C)(C)C)C(=O)OC(C)(C)C)C(=O)OC(C)(C)C	.	.	.	.	/	/
Cc1ccc2cc(C(c3nnnn3C(C)(C)C)N3CCCCCC3)c(=O)[nH]c2c1 (centres undefined)	/	.	/	.	/	/
O=C(Nc1cccnc1)c1scc2c1OCCO2	.	.	.	.	/	/
CC(NC(=O)c1ccc(Br)o1)c1ccc(-n2ccnc2)cc1 (centres undefined)	.	.	.	.	/	/
Cc1cccc([C@@H]2[C@@H]3C(=O)N(Cc4ccccc4)C(=O)[C@@H]3[C@]3(C)C(=O)N(c4cccc(Cl)c4)C(=O)N23)c1	.	.	.	.	/	/
Clc1ccc(CSc2nnc(/C=C/c3ccccc3)o2)cc1	.	.	.	.	/	/
Cc1ccccc1COC(=O)c1cc([N+](=O)[O-])ccc1N1CCOCC1	.	.	.	.	/	/
CN1CCN(c2c(F)cc3c(=O)c(C(=O)O)cn4c3c2SCC4)CC1	98	.	.	.	35	43
CS(=O)(=O)NN1C(=O)c2ccccc2NC1c1cccs1 (centres undefined)	63	.	.	.	.	11
CC(C)c1ccc2[nH]c3c(c2c1)CCCC3=O	14.3	.	.	.	.	.
CCOC(=O)c1cc2ccc3ccccc3c2oc1=O	53.0	.	.	.	74.1	75.8
Cc1cc(Cl)c2oc(C(=O)N3CCN(C4CCS(=O)(=O)C4)CC3)c(C)c2c1 (centres undefined)	.	.	.	.	/	/
O=C(NC1CCN(Cc2ccccc2)CC1)C1CCN(S(=O)(=O)c2cccc3nsnc23)CC1	.	.	.	.	/	/
CC(C)Oc1ccc2ccccc2c1CNC[C@H]1O[C@@H](n2ccc(=O)[nH]c2=O)[C@H](O)[C@@H]1O	.	/	.	.	/	/
CS(=O)(=O)NN1C(=O)c2ccccc2NC1c1ccccc1 (centres undefined)	79	.	.	.	.	15
N#Cc1cc(C(=O)c2ccccc2O)cn(-c2nccs2)c1=O	12.9	.	.	.	25.0	23.4
N#Cc1ccc(-c2cccc3nccn23)cc1	78	.	.	.	73	68
CC(C)C[C@H](NC(=O)c1nc[nH]c1C(=O)NC1CCN(C(=O)OC(C)(C)C)CC1)C(=O)OC(C)(C)C	.	.	.	.	/	/
Cc1nn(-c2ccccc2)c(C)c1NC(=O)COC(=O)CC(C)c1ccccc1 (centres undefined)	.	.	.	.	/	/
C[C@@H]1CN([C@H](C)CO)C(=O)CCCn2cc(nn2)CO[C@H]1CN(C)C(=O)Nc1ccccc1F	.	.	.	.	/	/
SMILES	KLK7 zymogen act	GAA850 FXN act	SMARCA2 activ	FAS-TE inh	KLK7 act conf	EDANS-DABCYL int	others
CC(C)N(C(=O)[C@H]1C[C@H](CC(=O)NCCc2ccccn2)C(=O)N2CCc3c([nH]c4cc(-c5ccco5)ccc34)[C@]12C)C(C)C	183.8	.	.	.	28.7	29.9
OC1CCC(Nc2ccn3nc(-c4cccc(OCc5ccccc5)c4)cc3n2)CC1 (centres undefined)	.	.	.	.	/	/
COc1cc(NC(=O)c2cccs2)c(OC)cc1NC(=O)CCC(=O)Nc1ccc(C)cc1	123	.	.	.	.	.
CC(C)(C)CC(=O)Nc1ccc(-c2cn3cccnc3n2)cc1	74	.	.	.	66	65
O=C(c1cc2c(ccc3ccccc32)oc1=O)N1CCN(CCO)CC1	26.1	.	.	.	.	9.8
CCN1CCN(c2nc3c(C)cccn3c(=O)c2/C=C(\C#N)C(=O)NCCOC)CC1	30	.	.	.	20	21
CCN(CC)C(=O)N1CCc2ccccc2C1CN1C(=O)c2ccccc2C1=O (centres undefined)	.	.	.	.	/	/
O=C(NC(=S)Nc1ccc2c(c1)OCCO2)c1ccco1	.	.	.	.	/	/
COc1ccc2c(C)cc(=O)oc2c1OCC(O)CN1CCOCC1 (centres undefined)	15.3	/	.	.	.	10.2
CCC(CC)CN1CCN=C1N(C)C	.	.	.	.	/	/
CC(=O)Nc1cc2ccccc2oc1=O	.	.	.	.	/	/
CC(C)c1nnc(NC(=O)c2nc(S(=O)(=O)Cc3ccccc3)ncc2Cl)s1	.	.	.	.	/	/
O=C(O)c1cc2ccccc2cn1	.	.	.	.	/	/
CN1CCN(c2ccc(-c3cccc4nccn34)cn2)CC1	50	.	.	.	22	19
O=C(O)c1cccc(S(=O)(=O)N2CCN(c3ccccn3)CC2)c1	.	.	.	.	/	/
CC(C)=CCn1c2ccc(NC(=O)Nc3cccnc3)cc2c(=O)n1C	21	.	.	.	.	9.4
O=C(CCC(=O)Nc1ccccc1)N/N=C/c1ccco1	.	.	.	.	/	/
COc1ccc2oc3ccccc3c(=O)c2c1	25	.	.	.	70	62
CCN(CC)C(=O)[C@H]1C[C@H](CC(=O)NCCc2ccccn2)C(=O)N2CCc3c([nH]c4ccc(Cl)cc34)[C@]12C	.	.	.	.	/	/
COc1cc(C2Nc3ccccc3C(=O)N2NS(C)(=O)=O)c([N+](=O)[O-])cc1OC (centres undefined)	.	.	.	.	/	/
CCOC(=O)C1CCN(c2ncnc3c2[nH]c2cccc(OC)c23)CC1	19.2	.	.	.	23.5	14.4	EDANS interf=.
O=C(CC1Sc2ccccc2NC1=O)Nc1cccc(C(=O)O)c1 (centres undefined)	.	.	.	.	/	/
O=C(Cc1ccccc1)NCC1COc2ccccc2O1 (centres undefined)	.	.	.	.	/	/
CCOC(=O)c1cnn2c(C(F)(F)F)cc(-c3ccco3)nc12	30.9	.	.	.	26.5	42.8
